Screening results as filed in PubChem BioAssay.
Ba/F3 V617F tox: reduced viability of JAK2V617F-dependent Ba/F3 cells, primary screen, JAK2V617F inhibitor project, cell-based, Ba/F3 EpoR-JAK2V617F, luminescence; ATP luminescence; inhibition, % at 5.6 µM; hit rate 1.1% among 220,000; AID 1446, 2008;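 active means inhibition above the campaign mean plus 3 SD over all tested compounds, cut at about 24% in these data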;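 further: cytokine-independent growth of Ba/F3 cells driven by EpoR plus mutant JAK2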
IEC-6 tox: cytotoxicity in IEC-6 intestinal epithelial cells, primary screen, cytotoxicity control for KLF5 inhibitor project, cell-based, luminescence; IEC-6 cytotoxicity, luminescence viability; inhibition, % at 5 µM; hit rate 0.78% among 290,000; AID 1825, 2009; in the data active means inhibition above about 22%
BaF3 tox: parental Ba/F3 cell viability inhibition, counter-screen for JAK2V617F inhibitor project, murine pro-B, CellTiter-Glo luminescence; hit rate 1.1% among 220,000; CellTiter-Glo ATP luminescence; inhibition, % at 5.6 µM; AID 1486, 2009;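 active means inhibition above a per-campaign cutoff, the mean inhibition of all tested compounds plus 3 SD, cut at about 27% in these data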
APP transl inh: inhibitors of APP translation via 5'UTR reporter, primary screen, APP 5'UTR luciferase, SH-SY5Y cells; SH-SY5Y APP 5'UTR-luciferase reporter, luminescence; inhibition, % at 2 µM; hit rate 0.82% among 190,000; AID 1285, 2008;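 active means inhibition above a set limit, derived from the sample mean plus 3 SD, cut at about 45% in these data; inconclusive means one replicate passes the limit while the other fails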
KLF5 inhibitor: KLF5 expression inhibitors, primary screen, DLD-1 cells, luminescence. DLD-1 KLF5 promoter-luciferase reporter. AID 1700, 2009. inhibition, % at 5 µM. hit rate 0.23% among 290,000;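 active means inhibition above a per-plate limit of that plate's mean compound inhibition plus 3 SD, cut at about 60% in these data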;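 further: higher means less KLF5 promoter-driven luciferase light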
aSyn UTR inh: MLPCN primary screen, SNCA 5' untranslated region | alpha-synuclein 5'UTR reporter, inhibitor activity | inhibition, % (tested at 7.5 µM) | hit rate 0.82% among 300,000; in the data active means inhibition above about 60%; inconclusive means no clear call, values can overlap the other calls;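 further: H4 neuroglioblastoma cells stably carrying SNCA 5'UTR luciferase fusion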
Hits are given with their value; 0 = inactive; ? = inconclusive; - = no result shown. This is a sample that favours compounds with a hit; in the whole collection about 2.2% have one here.

SMILES	Ba/F3 V617F tox	IEC-6 tox	BaF3 tox	APP transl inh	KLF5 inhibitor	aSyn UTR inh
COCCNC(=O)NC1(C(F)(F)F)Oc2ccc(Cl)cc2O1 (stereo unspecified)	46.3	0	39.3	0	0	0
COc1ccc(OC)c(Nc2cc(C)nc3ccccc23)c1	0	0	0	0	0	0
Cc1cc(C)n(CC(O)COc2ccccc2Br)n1 (stereo unspecified)	-	0	-	-	0	0
O=C(COC(=O)c1cc2ccccc2oc1=O)Nc1ccc(F)cc1F	0	0	0	-	0	0
CCOC(=O)/C(N=Nc1sc(C(=O)OC)c(C)c1C(=O)OCC)=C(\O)CCl	0	0	0	0	0	0
O=C1NC(=S)S/C1=C/c1ccc(N2CCOCC2)o1	0	0	0	0	0	0
c1ccc(-c2cn(-c3ccccc3)c3[n+]2CCS3)cc1	69	0	63	0	0	0
Cc1cc(N2CCN(Cc3cn(C)nc3-c3cccc(Cl)c3)CC2)cc(C)n1	0	0	0	60	0	72
COc1ccc(NC(=S)/N=C(\N)Nc2nc(C)c3ccc(C)cc3n2)cc1	0	0	43.4	0	0	0
CCOc1ccc(N2C(N)=NC(N)=NC2(C)C)cc1	94	0	98	0	0	66
COc1ccc(CCNC(=O)CSc2nc3[nH]ncc3c(=O)n2-c2ccc(C)c(Cl)c2)cc1OC	0	0	0	0	0	0
C#CCN(Cc1ccco1)C(=O)c1ccc(OC2CCN(Cc3ccccn3)CC2)cc1	-	0	-	-	0	0
N#CC1=C(N)Oc2c(ccc3cccnc23)C1c1ccccc1 (stereo unspecified)	68.8	0	39.1	-	0	0
CC1CCC(C(C)C)C(OC(=O)C[n+]2cc(-c3ccc(Cl)cc3)n3c2CCCCC3)C1 (stereo unspecified)	100.7	0	73.0	0	0	0
COc1ccc(C2CC(c3cccs3)=NN2C(=O)CCl)cc1OC (stereo unspecified)	-	0	-	-	0	0
Cc1ccc2[nH]c(=O)c(C3C(C#N)=C(N)Oc4c3ccc3cccnc43)cc2c1 (stereo unspecified)	0	0	0	0	0	75.3
CCc1nc2ccccc2c(C(=O)O)c1C	0	0	0	0	0	0
O=C(Nc1cccc(-c2ccc(N3CCCCC3)nn2)c1)c1ccc(Br)o1	-	-	-	-	-	0
O=C(Nc1ccncc1)c1ccc(-c2ccccc2)cc1	0	0	32.1	0	0	0
Cc1cc(C(=O)COc2cccnc2[N+](=O)[O-])c(C)n1-c1ccccc1	0	0	0	0	0	99.8
Cc1cccc(N2C(N)=NC(N)=NC23CCCCC3)c1	60.6	0	61.4	0	0	0
COc1cccc(-c2csc(N3CCN(C(=S)Nc4ccccc4C)CC3)n2)c1	0	0	0	0	0	0
CCOC(=O)C(=CNc1cc(C)nn1-c1ccc(C)cc1)C(=O)OCC	24	0	0	0	0	0
Cc1cc(=O)oc2cc(OCC(=O)Nc3nccs3)ccc12	-	0	-	-	0	0
Cc1ccc(CNCC(O)(c2ccccc2)c2ccc(Cl)cc2)cc1 (stereo unspecified)	0	0	29	0	0	0
SMILES	Ba/F3 V617F tox	IEC-6 tox	BaF3 tox	APP transl inh	KLF5 inhibitor	aSyn UTR inh
Cc1cc(C)c(NC(=O)CCN2CCN(Cc3ccccc3)CC2)c(C)c1	-	-	-	-	-	98
CCC(NC(=S)NC1CCCCC1)c1ccc(C(C)C)cc1 (stereo unspecified)	-	0	-	-	0	0
Cc1ccc(C[n+]2cc(-c3ccc(Cl)cc3)n3c2CCC3)cc1	76	0	72	-	0	-
CNC(=O)/C(C#N)=C1\SC(Cc2ccc(F)cc2)C(=O)N1c1ccccc1C (stereo unspecified)	0	0	0	-	0	0
COC(=O)c1sccc1NC(=O)c1c(C)c(-c2cccc(Cl)c2)nc2ccccc12	0	0	0	50	0	0
CCOC(=O)C1=C(N)n2c(s/c(=C\c3cccs3)c2=O)=C(C(=O)OCC)C1c1cccs1 (stereo unspecified)	42	0	54	0	0	0
CN(C)CCCNc1c2ccccc2nc2ccccc12	-	0	-	-	0	70.8
O=[N+]([O-])c1ccc(Cl)c(S(=O)(=O)/N=C(/c2ccccc2)N2CCOCC2)c1	0	0	0	0	0	0
OCCN1CCN(CC/C=C2/c3ccccc3CSc3ccccc32)CC1	-	-	-	-	-	103
CN(CC(=O)Nc1ccc(N2CCOCC2)cc1)C(=O)CCNC(=O)c1ccc(Br)cc1	-	-	-	-	-	0
Brc1cc2c(cc1Br)OCCOCCOCCOCCO2	0	0	0	0	0	0
Cn1nc(-c2ccc(C(=O)NCCO)cc2)c2ccccc2c1=O	0	0	0	-	0	0
